Experimental data from PubChem BioAssay (NCI).
This is part of a sample that, as a whole, favours compounds with a hit. Of some 79,000 tested, about 15% had one in any assay. Calls of active or inactive are those of the source. Rule as the data show it: active = growth inhibition above about 70%; inactive = the rest.

Columns and labels:
[1] = NCI Yeast Anticancer Drug Screen. Data for the rad50 strain (AID 155);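 also: 0% = growth of vehicle-only cultures of the same strain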; details: S. cerevisiae rad50 strain growth inhibition; at 50.0 µM; hits give high values
Method in brief: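 Cells are treated with compound, grown, and their growth is then scored against vehicle-only cultures of the same repair-deficient yeast strain.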

[2] = NCI Yeast Anticancer Drug Screen. Data for the mec2-1 strain (AID 157); details: S. cerevisiae mec2-1 strain, at 50.0 µM, hits give high values
Method in brief: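 Test agents were screened against the mec2-1 yeast strain, with defined DNA repair or cell cycle alteration. Growth was scored as inhibition against vehicle-only controls.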

[3] = NCI Yeast Anticancer Drug Screen. Data for the sgs1 mgt1 strain (AID 161);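 also: 0% = growth of cultures given vehicle only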; details: S. cerevisiae sgs1 mgt1 strain, at 50.0 µM, hits give high values
Method in brief: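 Inhibition of yeast growth, normalised to vehicle-treated controls, is reported for a strain bearing genetic alterations in DNA damage repair.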

[4] = NCI Yeast Anticancer Drug Screen. Data for the cln2 rad14 strain (AID 165);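 also: 0% = growth equal to vehicle treated cultures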; details: S. cerevisiae cln2 rad14 strain, at 50.0 µM, hits give high values
Method in brief: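 Growth of compound-exposed yeast (cln2 rad14 genotype) measured and expressed as inhibition relative to vehicle.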

[5] = NCI Yeast Anticancer Drug Screen. Data for the bub3 strain (AID 167); details: S. cerevisiae bub3 mutant strain, at 50.0 µM, hits give high values
Method in brief: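 Part of a panel of yeast mutants defective in DNA damage repair or cell cycle regulation. Each strain is grown with compound, and inhibition is calculated relative to solvent-treated cultures.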

[6] = NCI Yeast Anticancer Drug Screen. Data for the mlh1 rad18 strain (AID 175); details: S. cerevisiae mlh1 rad18 strain growth inhibition; at 50.0 µM; hits give high values
Method in brief: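 In this whole-cell yeast screen, a strain with altered DNA damage repair is challenged with compound, and its growth is measured against matched vehicle-treated controls.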

Measured: growth inhibition

N#CCC(=O)O
inactive: [1] -0.2% | [2] 6.5% | [3] -4.3% | [4] 2.05% | [5] -3.2% | [6] -9%

O=c1[nH]c(-c2ccc(-c3nc4cc([N+](=O)[O-])ccc4c(=O)[nH]3)cc2)nc2cc([N+](=O)[O-])ccc12
inactive: [1] -33% | [2] -13.8% | [3] -26.7% | [4] -6.9% | [5] -24.5% | [6] -13.3%

O=C(NC(=S)OC1CCCC1OC(=S)NC(=O)c1ccccc1)c1ccccc1 (stereo unspecified)
inactive: [1] -21.5% | [2] -12.6% | [3] -10.1% | [4] 14.5% | [5] -13.2% | [6] -33.7%

CCCCCCCCCCCOCCC1C(C(C)OCCN2CCCC2)OC2OC(C)(C)OC21 (stereo unspecified)
active: [1] 91.5% | [2] 92.8% | [3] 90.5% | [4] 90.4% | [5] 88.2% | [6] 89%

BrC1C2CC/C=C\CCC12 (stereo unspecified)
inactive: [1] 43.9% | [2] 22.7% | [3] 10.9% | [4] 11.6% | [5] 18% | [6] 13.9%

O=C1NC(Cc2ccccc2)C(=O)N2CCCC12 (stereo unspecified)
inactive: [1] 2.55% | [2] -6.75% | [3] -12.2% | [4] -18.1% | [5] -1.15% | [6] 3.35%

CCCCN(CCCC)Cc1ccnc(C)c1O
inactive: [1] -9.3% | [2] 5.85% | [3] -8.5% | [4] 8.7% | [5] 3.75% | [6] 7.9%

O=c1[nH]c2cc(Cl)ccc2nc1/C=C(\O)c1ccco1
inactive: [1] 7.55% | [2] -10.4% | [3] -16.1% | [4] 10.3% | [5] -33.6% | [6] 13.3%

COc1ccc(/C=C/C(=O)C(C)(C)C)cc1OC
inactive: [1] 25.4% | [2] 3.9% | [3] 3.6% | [4] 31.5% | [5] 27.9% | [6] 23.2%

O=C1Sc2ccccc2Cn2cccc21
inactive: [1] -1.7% | [2] 13% | [3] 13.3% | [4] -19.6% | [5] -6.3% | [6] 8.7%

CC(N)c1ccc(OCCOc2ccc(C(C)(C)CC(C)(C)C)cc2)cc1 (stereo unspecified)
inactive: [3] 42.7%
active: [1] 98.9% | [2] 99% | [4] 97.7% | [5] 98.9% | [6] 99%

COc1cc([N+](=O)[O-])c2nccc(C)c2c1
inactive: [1] 13.1% | [2] 6.1% | [3] -0.6% | [4] -5.05% | [5] -5.1% | [6] 18.6%

CC(C)=CCc1c(O)ccc(C(=O)C2C(c3c(O)cc(-c4cc5ccc(O)cc5o4)cc3O)C=C(C)CC2c2ccc(O)cc2O)c1O (stereo unspecified)
active: [1] 87% | [2] 90.7% | [3] 90% | [4] 89.4% | [5] 88.2% | [6] 87.9%

CC1=C(C#[N+][O-])C(C)(C)CCC1
inactive: [1] 1.05% | [2] 5.1% | [3] -2.9% | [4] 10.1% | [5] -23.9% | [6] -16.2%

C/C(=N/Nc1ccc([N+](=O)[O-])cc1[N+](=O)[O-])C1=CCCCC1
inactive: [1] -0.2% | [2] -1.35% | [3] -0.95% | [4] -4.8% | [5] 3.15% | [6] -4.85%

O=C(N/N=C\c1c[nH]c2ccccc12)N/N=C/c1c[nH]c2ccccc12
inactive: [1] -4.05% | [2] -21.4% | [3] -7.25% | [4] -11.2% | [5] -3.45% | [6] -37.9%

O=C(Nc1ccc2c(c1)OCO2)O/N=C\c1ccccn1
inactive: [1] 9.15% | [2] 26.8% | [3] 17.7% | [4] 57.4% | [5] 9.4% | [6] 42.1%

CC(=O)Nc1c(C)ccc(C)c1C(=O)O
inactive: [1] 3.65% | [2] -0.7% | [3] 8.25% | [4] 1.15% | [5] 13.8% | [6] 11.8%

CC(C)NC(=O)/C=C/C(=O)O
inactive: [1] -16.1% | [2] -20.4% | [3] -41.2% | [4] -7.4% | [5] -11.2% | [6] -9.1%

O=C(O)/C=C/C(=O)Nc1ccc2c(c1)-c1ccccc1C2=O
inactive: [1] 15.9% | [2] 14.4% | [3] 17.9% | [4] 5.25% | [5] 5.15% | [6] 16.6%

CCOC(=O)c1c(/N=C/c2ccc3c(c2)OCO3)sc2c1CCCC2
inactive: [1] 7.7% | [2] -23.3% | [3] 17.8% | [4] 11.8% | [5] 11.3% | [6] 3.2%

CC(=O)Oc1ccccc1C(OC(C)=O)OC(C)=O
inactive: [1] 31.8% | [2] 5.2% | [3] 12.5% | [4] -20.1% | [5] 2.05% | [6] 34.4%

CCSc1[nH]c(NC(=NC(C)C)NC(=O)c2ccccc2)c(C(N)=O)c1C(N)=O
inactive: [1] 2.75% | [2] 1.35% | [3] 0.8% | [4] 9.3% | [5] -4.75% | [6] 18.6%

CNC1(C(=O)O)CCCCC1
inactive: [1] -0.35% | [2] -4.65% | [3] -2% | [4] 4.6% | [5] 4.85% | [6] -2.2%

O=C(NCc1ccccc1)Nc1cccc2c(NC(=O)NCc3ccccc3)cccc12
inactive: [1] -32.3% | [2] -31.2% | [3] -26.9% | [4] -8.15% | [5] -27.5% | [6] -7.95%

O=C(c1ccc(C2CCCCC2)cc1)C(C(c1ccccc1)N1CCOCC1)N1CCOCC1 (stereo unspecified)
inactive: [1] -54.7% | [2] -16.6% | [3] -19.9% | [4] -10.6% | [5] -3.75% | [6] 23.9%

CCc1nc(N)nc(N)c1-c1ccc(NC(C)c2ccccc2)c([N+](=O)[O-])c1 (stereo unspecified)
inactive: [1] 13.6% | [2] -8.4% | [3] 14.5% | [4] -1.1% | [5] 9.1% | [6] -7.6%

CCc1c(O)c2c([nH]c1=O)SC(C)(C)CC2=NCC(C)C
inactive: [1] -23.8% | [2] -33.5% | [3] -16.9% | [4] -2.45% | [5] -43.6% | [6] 9.15%

O=C1NC(CN2CCCCC2)C(=O)NC1CN1CCCCC1 (stereo unspecified)
inactive: [1] -1.1% | [2] -13.4% | [3] 8.7% | [4] -8.7% | [5] -20.1% | [6] 0%

Cc1ccc(P(=O)(O)O)cc1C
inactive: [1] -18.2% | [2] -7.3% | [3] 0.3% | [4] -2.1% | [5] -7.75% | [6] -10.4%

CCN(CC)CC1CO1 (stereo unspecified)
inactive: [1] -8.15% | [2] -12.1% | [3] 3.35% | [4] -3.5% | [5] -11.7% | [6] 9.2%

NC(=O)C1=CCCC1
inactive: [1] 6% | [2] -0.1% | [3] 0.5% | [4] 10.2% | [5] 12.8% | [6] -3.3%

CC1(C)[C@H](C(=O)O)N2C(=O)[C@@H](NC(=O)C(c3ccccc3)c3ccccc3)[C@H]2S1=O (stereo partly specified)
inactive: [1] -53.5% | [2] -8.25% | [3] -10.4% | [4] 3.65% | [5] -3.9% | [6] 4.85%

O=[N+]([O-])c1ccc2c(N3CCC(CCCC4CCN(c5ncnc6cc([N+](=O)[O-])ccc56)CC4)CC3)ncnc2c1
inactive: [1] 2.55% | [2] -16.7% | [3] 39% | [4] 19.2% | [5] -10.8% | [6] -2.9%

O=C(Nc1cccc(O)c1)c1ccc([N+](=O)[O-])cc1
inactive: [1] 1.5% | [2] 18.6% | [3] 14.4% | [4] -15.3% | [5] 19.7% | [6] 23.4%

O=c1[nH]cnc2nc(-c3cccc([N+](=O)[O-])c3)[nH]c12
inactive: [1] -1% | [2] 30.9% | [3] 12.9% | [4] -13.8% | [5] 5.4% | [6] 24.9%

CCOC(=O)C(F)C(C)=O (stereo unspecified)
inactive: [3] 56.2%
active: [1] 92% | [2] 94.5% | [4] 97.4% | [5] 99.5% | [6] 91.8%

COc1cc2cc(-c3ccccn3)nc(N)c2cc1OC
inactive: [1] 29.2% | [2] 9.35% | [3] 39.5% | [4] 2.55% | [5] -1.5% | [6] 9.95%

O=C(CC(=O)N(C(=O)/C=C\c1ccccc1)c1ccc(Cl)cc1)N1N=C(c2ccccc2)C(N=Nc2cccc([N+](=O)[O-])c2)C1=O (stereo unspecified)
inactive: [1] 7.5% | [2] 3.45% | [3] 9.5% | [4] 1.75% | [5] 14.7% | [6] 5.5%

N#Cc1ccc(NN=NCCCCCCl)cc1
inactive: [1] 22.7% | [2] -3.2% | [3] 1.25% | [4] 8.5% | [5] 15.8% | [6] 1.55%

Cc1occ(Br)c(=O)c1O
inactive: [1] 12.9% | [2] 12.3% | [3] 17.5% | [4] 25.8% | [5] -0.85% | [6] 15.2%
